Screening data as filed in PubChem BioAssay.
PABP FP inh – PABP-poly(A) binding inhibition | calls only at 35 µM | PABP-poly(A) RNA binding, fluorescence polarization | actives 1% (n = 290,000) | P11940;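 further: calls also rest on retests at 20 µM and on dose response follow-up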
MLLE-PAM2 inh – inhibitors of microRNA-mediated deadenylation, human PABP1 MLLE binding. GST-MLLE / FITC-PAM2 fluorescence polarization. actives 0.36% (n = 360,000). AID 588489. P11940. inhibition, % at 20 µM; in the data active means inhibition above about 35%, passing the limit was not always enough;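 further: plate controls were DMSO wells with GST-MLLE for no effect and wells lacking GST-MLLE protein for full effect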
eIF4H FP inh – inhibitors of RNA binding by human eIF4H. eIF4H fluorescence polarization binding assay. Q15056. inhibition, % at 35 µM. actives 0.94% (n = 290,000);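 further: calls also rest on retests at 20 µM and on dose response follow-up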
PHOSPHO1 inh – blocks human PHOSPHO1 phosphatase activity. recombinant PHOSPHO1, absorbance phosphatase assay. Q8TCT1. actives 1.1% (n = 290,000). AID 1565. inhibition, % at 13.3 µM; in the data active means inhibition above about 60%
Target sequence (Q8TCT1 whole entry, looked up): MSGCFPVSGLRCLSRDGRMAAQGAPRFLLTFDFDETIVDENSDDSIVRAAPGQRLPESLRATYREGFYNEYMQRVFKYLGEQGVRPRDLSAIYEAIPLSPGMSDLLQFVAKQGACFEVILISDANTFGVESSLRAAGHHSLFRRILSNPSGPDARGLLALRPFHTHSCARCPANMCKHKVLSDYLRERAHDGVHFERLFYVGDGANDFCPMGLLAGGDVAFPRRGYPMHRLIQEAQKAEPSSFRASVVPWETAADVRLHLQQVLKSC
HMGR II inh – inhibitors of class II HMG-CoA reductase from Enterococcus faecalis; purified E. faecalis HMGR, NADPH absorbance 340 nm kinetic; inhibition, % at 10 µM; actives 0.41% (n = 190,000);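 active means inhibition above a set limit, the median over all tested compounds plus 3 SD, cut at about 9.5% in these data; inconclusive means no clear call, values can overlap the other calls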;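 further: enzyme runs in reverse so mevalonate oxidation gives rising NADPH absorbance; 0% = complete reaction with DMSO and 100% = background rate lacking mevalonate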
Starred values were filed as active, the others as inactive; i = inactive; ? = inconclusive; . = not tested or not shown; + = active, no number. A selection: hits, their analogues and other compounds. The true share with any hit is near 2.4%. Unless noted, how the calls were made is not given here.

SMILES	PABP FP inh	MLLE-PAM2 inh	eIF4H FP inh	PHOSPHO1 inh	HMGR II inh
CC(=O)C(Cc1ccc(Cl)nc1)(Cc1ccc(Cl)nc1)C(C)=O	i	-4	1	30	10.0*
Cc1ccc(C(=O)CSc2nc3cc(S(=O)(=O)N4CCOCC4)ccc3o2)cc1	i	22	-11	68*	-6
CC(C)(C)C1=Nn2c(nnc2-c2n[nH]c3c2CCC3)SC1	i	-58	6	68*	-1
C/C(CCN1CCc2nc(-c3ccccc3)c(-c3ccccc3)cc2C1)=N\O[C@@H](C)c1cn([C@H](CO)Cc2ccccc2)nn1	i	.	5	8	10.0*
CCC(C)(C)n1nnnc1C(c1cc2cccc(C)c2[nH]c1=O)N1CCCC1 (configuration not stated)	i	6	1	14	-3
CCOC(=O)C1CCCN(Cc2cccs2)C1 (configuration not stated)	i	5	5	73*	0
COc1cccc(/C=C2\SC(=S)N(CCCC(=O)NC3=NCCS3)C2=O)c1	+	1	80	18	.
O=C(O)CNC(=O)CC1S/C(=N/N=C/c2ccccc2O)NC1=O (configuration not stated)	i	-38	13	44	7
CCCOc1c(Br)cc(C(=O)OCc2cc(=O)n3ccsc3n2)cc1OC	.	-6	.	.	.
O=C(CSc1ccc(-c2ccco2)nn1)NCc1ccc(Cl)cc1	i	22	1	6	0
COc1ccc(Br)cc1S(=O)(=O)N1CCCc2ccccc21	i	18	12	.	.
COc1ccccc1OCCN1C(=O)S/C(=C\c2ccco2)C1=O	i	0	-13	34	-2
Cc1cccc2cc(C(c3nnnn3C3CCCC3)N3CCOCC3)c(=O)[nH]c12 (configuration not stated)	i	16	1	86*	-4
O=C(O)c1ccc(-c2cccc(-c3nn4c(=O)cc(N5CCNCC5)nc4s3)c2)cc1	.	4	.	.	.
O=C(O)CCCN1C(=O)/C(=C\c2ccc(-c3nc4ccccc4s3)o2)SC1=S	+	-99	96*	93*	.
COc1ccc(-c2noc(-c3csc([C@@H]4O[C@H](CO)[C@H](O)[C@H](O)[C@H]4O)n3)n2)cc1OC	.	11	.	.	.
CCN1C(=O)[C@H]2[C@@H](c3ccc(-c4ccc(C(C)=O)cc4)cc3)N3CCCC[C@@]3(C(=O)OC)[C@H]2C1=O	.	-1	.	.	.
CNC(=S)Nc1ccc(N2CCCC2)c(S(=O)(=O)Nc2ccc(OC)cc2)c1	.	3	.	.	.
CC1CCN(C(=O)Cn2cnc3c2c(=O)n(C)c(=O)n3C)c2ccccc2S1 (configuration not stated)	i	6	1	23	.
COc1ccc(O[C@H]2C=C[C@@H](c3ccccc3)O[C@@H]2COC(=O)CC/C(C)=N/O[C@@H](C)c2cn([C@H](CO)Cc3ccccc3)nn2)cc1	i	.	0	-14	-2
CCOc1cc2c(C#N)c(N3CCOCC3)nc(N)c2c(N)n1	+	7	73*	-7	-1
c1cc(N2CCCC2)ccc1C(c1nnnn1C1CCCCC1)N1CCOCC1 (configuration not stated)	i	-30	-1	92*	2
O=C(O)Cn1c2ccccc2c2n[nH]c(=S)nc21	i	43*	13	-130	.
O=Cc1ccc(-c2nc3ccccc3s2)o1	i	2	1	37	-3
CC1(C(=O)NC(=S)N(CCC#N)c2ccccc2)CC1(Cl)Cl (configuration not stated)	i	47*	4	33	-1
SMILES	PABP FP inh	MLLE-PAM2 inh	eIF4H FP inh	PHOSPHO1 inh	HMGR II inh
COC(=O)c1c(C)oc(C)c1S(=O)(=O)NC(c1ccccc1)c1ccccc1	i	-10	2	18	.
CCOc1cc2c(C#N)c(N(CC)CC)nc(N)c2c(N)n1	.	-55	.	.	.
c1ccc(OCc2nnc3sc(C4COc5ccccc5O4)nn23)cc1 (configuration not stated)	i	7	38	80*	-8
COc1ccc(NS(=O)(=O)c2ccc(N3CCCC3)c(NC(=S)Nc3cccc(S(=O)(=O)N(C)C)c3)c2)cc1	i	.	-4	64*	-4
CC(Sc1ccc2c(c1)OCCO2)C(=O)Nc1ncc(Cl)cc1Cl (configuration not stated)	i	43*	3	-36	5
O=C(NC(=S)Nc1cc(S(=O)(=O)N2CCOCC2)ccc1O)c1ccco1	i	35	4	-9	1
CC(=NNC(=S)N1CCN(c2ccccn2)CC1)c1nccs1	.	16	.	.	.
COc1ccc(S(=O)(=O)N(C)c2ccc(C(=O)N3CCCC3)cc2)cc1	i	13	1	48	9.7*
O=C(O)CCN1C(=O)/C(=C/c2ccc(-c3nc4ccccc4s3)o2)SC1=S	?	-92	?	101*	6
O=C(NC(=S)Nc1ccc(CN2CCOCC2)cc1)c1ccco1	i	29	-2	8	.
Cc1cc(C)c2cc(C(c3nnnn3C3CCCC3)N3CCOCC3)c(=O)[nH]c2c1 (configuration not stated)	i	7	43	103*	-3
CCc1ccc(/C=C2\SC(=S)N(CCCC(=O)NC3=NCCS3)C2=O)cc1	.	4	.	.	.
OCCCNc1ncnc2c1ncn2[C@H]1CN(Cc2ccc(Cl)cc2)C[C@@H](CO)O1	.	-8	.	.	.
CC(=O)N1N=C(N)SC12CCCC2	i	-8	-8	-16	11*
CCCCOP(=O)(OCCCC)C(Nc1ccccc1)c1ccc2c(c1)OCO2 (configuration not stated)	+	4	+	-3	-2
Cc1ccccc1S(=O)Cc1ccc(C(=O)NCCN2CCOCC2)o1 (configuration not stated)	i	-7	4	42	.
Cc1ccccc1SCC(=O)NC1CCOC1=O (configuration not stated)	i	40*	4	-4	-1
O=C(O)CC(C(=O)O)N1C(=O)/C(=C/c2ccc(-c3nc4ccccc4s3)o2)SC1=S (configuration not stated)	i	11	127*	11	1
CCc1ccc(/C=C2\SC(=S)N(CCCC(=O)Nc3cc(C)on3)C2=O)cc1	.	-6	.	.	.
N=C1S/C(=C\c2ccco2)C(=O)N1c1nccs1	+	7	95*	-14	-6
O=C(Nc1ccccc1C(=O)O)/C(=C/c1ccc(Cl)cc1Cl)NC(=O)c1ccco1	i	-4	-6	38	.
Cn1cc(/C=N\O)nc2c(=O)n(-c3ccccc3)c(=O)nc1-2	i	37*	99	19	0
CCSc1nc2cc(S(=O)(=O)N3CCOCC3)ccc2o1	.	28	.	.	.
